# “And” between values parts separate entries of the source, which are not always exact repeats. Equal values may be shown once. Inconclusive results are not listed. The source made the active and inactive calls. Calls come from the whole dose curve; as a rule, active = well fitted cell-killing curve with a large enough effect; inconclusive = small, poorly fitted or top-dose-only effect, or effect the other way; inactive = flat fitted curve, though single readings scatter. Non-standard residues stand in square brackets, D forms with d. Residues, ends and D or L forms follow the SMILES beside them. Peptide text beside a SMILES is read from it. *: point of attachment. Sta = CC(C)C[C@H](N)[C@@H](O)CC(=O)O; Isovaleryl = CC(C)CC(=O)*
# Tested on: CASKI
# Experiment: Primary qHTS to identify gynecologic anti-cancer compounds using libraries of approved drugs and bioactive compounds (AID 1345084); note: nearly all actives have a fitted effect of over 55% in size
# Conditions: Gynecologic cancer cell panel viability, ATPlite luminescence, 48 h; series mostly up to 57.5 µM; activity change, negative = cytotoxicity: at the top concentration
# In short: (§1)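 Cells, 1,000 per well, plated 16 h, then exposed 48 h at 37 C to compounds. Viability by ATPlite luminescence after 15 min at room temperature.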
# % is set by controls: 0 for no effect and ±100 for the full control effect; potency is the fitted concentration of half-maximal effect.
SMILES,Potency,"activity change, negative = cytotoxicity"
CC(C)c1nc(CN(C)C(=O)N[C@H](C(=O)N[C@@H](Cc2ccccc2)C[C@H](O)[C@H](Cc2ccccc2)NC(=O)OCc2cncs2)C(C)C)cs1,inactive,
CC1(C)CCC(C)(C)c2cc(NC(=O)c3ccc(C(=O)O)cc3)ccc21,,-1.75% (inactive)
Cc1nc2n(c(=O)c1CCN1CCC(c3noc4cc(F)ccc34)CC1)CCCC2,,2.95% (inactive)
Cc1cc2cc3c(C)cc(=O)oc3c(C)c2o1,,7.91% (inactive)
CCC(C)(Oc1ccc(C2(c3ccc(OC(C)(CC)C(=O)O)cc3)CCCCC2)cc1)C(=O)O (configuration not stated),inactive,
Nc1ncn([C@H]2C[C@H](O)[C@@H](CO)O2)c(=O)n1,,1.75% (inactive)
CS(=O)(=O)OCCCCOS(C)(=O)=O,,2.42% (inactive)
CC(C)CC(=O)N[C@H](C(=O)N[C@H](C(=O)N[C@@H](CC(C)C)[C@@H](O)CC(=O)N[C@@H](C)C(=O)N[C@@H](CC(C)C)[C@@H](O)CC(=O)O)C(C)C)C(C)C (Isovaleryl-VV[Sta]A[Sta]-OH),,-1.39% (inactive)
CC1=C(C(=O)O)N2C(=O)[C@@H](NC(=O)[C@H](N)C3=CCC=CC3)[C@H]2SC1,,0.853% (inactive)
N=C(N=C(N)N)N1CCOCC1,,-1.15% (inactive)
O=C(NCC1CCCCN1)c1cc(OCC(F)(F)F)ccc1OCC(F)(F)F (configuration not stated),,-21.8% (inactive)
CCC1=C(C)CN(C(=O)NCCc2ccc(S(=O)(=O)NC(=O)NC3CCC(C)CC3)cc2)C1=O (configuration not stated),inactive,
NNc1nncc2ccccc12,,-9.7% [at 25.3 µM] (inactive)
CN1C(C(=O)Nc2ccccn2)=C(O)c2sccc2S1(=O)=O,,12.9% (inactive)
O=C(NOCC1CC1)c1ccc(F)c(F)c1Nc1ccc(I)cc1Cl,,-29.9% (inactive)
CN(C)C(=O)COC(=O)Cc1ccc(OC(=O)c2ccc(N=C(N)N)cc2)cc1,,20.1% (inactive)
COC(=O)C1=C(C)NC(C)=C(C(=O)OC(C)C)C1c1cccc2nonc12 (configuration not stated),,-3.97% (inactive)
Cn1c(NCCN(CCO)CCCc2ccc([N+](=O)[O-])cc2)cc(=O)n(C)c1=O,,-2.77% (inactive)
N=C(N)c1ccc2cc(OC(=O)c3ccc(N=C(N)N)cc3)ccc2c1,,-2.38% (inactive)
CC(S)C(=O)NCC(=O)O (configuration not stated),,-2.28% (inactive)

# Tested on: Es-2
# Experiment: as above
# Conditions: Gynecologic cancer cell panel viability, ATPlite luminescence, 48 h; series mostly up to 57.5 µM; activity change, negative = cytotoxicity: at the top concentration
# In short: as §1
SMILES,"activity change, negative = cytotoxicity",Potency
CCC[C@@H]1C[C@@H](C(=O)N[C@@H]([C@H]2O[C@H](SC)[C@H](O)[C@@H](O)[C@H]2O)[C@@H](C)O)N(C)C1,-0.324% (inactive),
COc1ccc(C2(C#N)CCC(C(=O)O)CC2)cc1OC1CCCC1 (configuration not stated),2.19% (inactive),
CC(=O)Nc1ccc(O)cc1,10.5% (inactive),
Nc1ccc(S(N)(=O)=O)cc1,3.92% (inactive),
O=C(c1ccccc1)c1ccc2n1CCC2C(=O)O (configuration not stated),10.2% (inactive),
CCN(CC)C(=S)SSC(=S)N(CC)CC,,15.8 µM (active)
CCN(CCO)CCCC(C)Nc1ccnc2cc(Cl)ccc12 (configuration not stated),-1.37% [at 6.55 µM] (inactive) and -0.815% [at 6.55 µM] (inactive),
Clc1ccc(C(Cn2ccnc2)OCc2ccc(Sc3ccccc3)cc2)c(Cl)c1 (configuration not stated),-1.3% (inactive),
COCCCN1CCC(NC(=O)c2cc(Cl)c(N)c3c2OCC3)CC1,-0.936% (inactive),
O=C(O)CCNC(=O)c1ccc(N=Nc2ccc(O)c(C(=O)O)c2)cc1,0.428% (inactive),
CCCc1cc(=O)[nH]c(=S)[nH]1,3.82% (inactive),
Oc1ccc(OCc2ccccc2)cc1,-2.05% (inactive),
Cc1cccc(C)c1OCC(=O)N[C@@H](Cc1ccccc1)[C@@H](O)C[C@H](Cc1ccccc1)NC(=O)[C@H](C(C)C)N1CCCNC1=O,-21.8% (inactive),
COC(=O)[C@H](Cc1ccccc1)NC(=O)[C@@H](N)CC(=O)O (H-Asp-Phe-OMe),0.954% (inactive),
COc1cc2nc(N3CCN(C(=O)C4CCCO4)CC3)nc(N)c2cc1OC (configuration not stated),1.11% (inactive),
NS(=O)(=O)c1cc(C(=O)O)c(NCc2ccco2)cc1Cl,-1.26% (inactive),
Cc1cc(=O)oc2cc(O)ccc12,12.6% (inactive),
CC(C)c1nc(CN(C)C(=O)N[C@H](C(=O)N[C@@H](Cc2ccccc2)C[C@H](O)[C@H](Cc2ccccc2)NC(=O)OCc2cncs2)C(C)C)cs1,,inactive
CC1(C)CCC(C)(C)c2cc(NC(=O)c3ccc(C(=O)O)cc3)ccc21,11.2% (inactive),

SMILES,"activity change, negative = cytotoxicity",Potency
Cc1nc2n(c(=O)c1CCN1CCC(c3noc4cc(F)ccc34)CC1)CCCC2,-7.1% (inactive),
Cc1cc2cc3c(C)cc(=O)oc3c(C)c2o1,7.25% (inactive),
CCC(C)(Oc1ccc(C2(c3ccc(OC(C)(CC)C(=O)O)cc3)CCCCC2)cc1)C(=O)O (configuration not stated),,inactive
Nc1ncn([C@H]2C[C@H](O)[C@@H](CO)O2)c(=O)n1,-5.43% (inactive),
CS(=O)(=O)OCCCCOS(C)(=O)=O,7.35% (inactive),
CC(C)CC(=O)N[C@H](C(=O)N[C@H](C(=O)N[C@@H](CC(C)C)[C@@H](O)CC(=O)N[C@@H](C)C(=O)N[C@@H](CC(C)C)[C@@H](O)CC(=O)O)C(C)C)C(C)C (Isovaleryl-VV[Sta]A[Sta]-OH),8.33% (inactive),
CC1=C(C(=O)O)N2C(=O)[C@@H](NC(=O)[C@H](N)C3=CCC=CC3)[C@H]2SC1,2.82% (inactive),
N=C(N=C(N)N)N1CCOCC1,0.266% (inactive),
O=C(NCC1CCCCN1)c1cc(OCC(F)(F)F)ccc1OCC(F)(F)F (configuration not stated),-11.9% (inactive),
CCC1=C(C)CN(C(=O)NCCc2ccc(S(=O)(=O)NC(=O)NC3CCC(C)CC3)cc2)C1=O (configuration not stated),,inactive
NNc1nncc2ccccc12,-14.6% [at 25.3 µM] (inactive),
CN1C(C(=O)Nc2ccccn2)=C(O)c2sccc2S1(=O)=O,-14% (inactive),
O=C(NOCC1CC1)c1ccc(F)c(F)c1Nc1ccc(I)cc1Cl,-25.7% (inactive),
CN(C)C(=O)COC(=O)Cc1ccc(OC(=O)c2ccc(N=C(N)N)cc2)cc1,6.25% (inactive),
COC(=O)C1=C(C)NC(C)=C(C(=O)OC(C)C)C1c1cccc2nonc12 (configuration not stated),-1.49% (inactive),
Cn1c(NCCN(CCO)CCCc2ccc([N+](=O)[O-])cc2)cc(=O)n(C)c1=O,-0.695% (inactive),
N=C(N)c1ccc2cc(OC(=O)c3ccc(N=C(N)N)cc3)ccc2c1,-6.59% (inactive),
CC(S)C(=O)NCC(=O)O (configuration not stated),5.85% (inactive),

# From PubChem BioAssay (NCATS)
